This is part of a sample that, as a whole, favours compounds with a hit. Of some 83,000 tested, about 20% had one in any assay.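 Method: cells in 96-well plates; compound added at one concentration; 48 h incubation; percent growth measured; values under 10 scored active.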 A number with no mark means an inactive call. Calls of active or inactive are those of the source.
system: A498 renal; assay: NCI-60 one-dose screen, 48 h (100 = growth as untreated, 0 = no growth, -100 = all killed); conditions: 10 µM unless noted

Q: How did the growth turn out when `COc1ccc(C(=O)c2cc(OC)c(OC)c(OC)c2)cc1/C=C/C(=O)c1ccc(OC)c(OC)c1` was run?
A: 74.1%

Q: For `COc1c(NC[C@H]2OC(O)[C@H](O)[C@@H](O)[C@@H]2O)c(=O)c1=O` (some centres undefined), which growth is on record?
A: 73%

Q: `COc1cccc(/C=C/c2c(C(=O)O)cccc2[N+](=O)[O-])c1OC` was tested. Which growth did it give?
A: 88.4%

Q: How did the growth turn out when `COc1ccc(OC)c(C(=O)c2oc3ccc(Br)cc3c2N)c1` was run?
A: -13.8% (active)

Q: Which growth does the source give for `Nc1c(C(=O)Nc2ccccc2)sc2nc3c(cc12)CN(Cc1ccccc1)CC3` here?
A: 26.5%

Q: Which growth does the source give for `CN=S(=O)(NC(=O)c1ccc(Cl)cc1Cl)c1ccc(Br)s1` (centres undefined) here?
A: 67.8%

Q: Which growth does the source give for `CC(C)C[C@H](NC(=O)[C@H](Cc1ccccc1)n1ccc(N2CCCCC2)cc1=O)B(O)O` here?
A: -24.6% (active)

Q: How did the growth turn out when `COc1ccc(-c2cn[nH]c2-c2cc(OC)c3c(c2)OCO3)cc1` was run?
A: -18.8% (active)

Q: How did the growth turn out when `COc1ccccc1CNCCCN1C(=O)c2ccc3c4c(ccc(c24)C1=O)C(=O)N(CCCNCCCCNCCCCN)C3=O` was run?
A: 9.03% (active)

Q: For `Nc1c(C(=O)c2ccc(F)cc2)sc2nc3c(cc12)CCCC3`, which growth is on record?
A: 56.2%

Q: `COc1cccc(C2CC(=O)Nc3c2c(C)nn3-c2nc3ccccc3[nH]2)c1OC` (centres undefined) was tested. Which growth did it give?
A: -5.31% (active)

Q: With `COc1ccc(NC(=O)CSc2nc3ccc(Cl)cc3c(=O)n2-c2ccccc2C(F)(F)F)c(OC)c1OC` as the compound, how does the growth read?
A: 78.3%

Q: How did the growth turn out when `Cc1cc(C)c(NC(=O)c2sc3nc4c(cc3c2N)CN(Cc2ccccc2)CC4)c(C)c1` was run?
A: 1.87% (active)

Q: How did the growth turn out when `CC(C)[C@H](CO)Nc1nc(Nc2ccc(C(=O)NCCNS(=O)(=O)c3cccc4c(N(C)C)cccc34)c(Cl)c2)c2ncn(C(C)C)c2n1` was run?
A: -9.15% (active)

Q: For `COc1ccc(C(=O)c2cc(OC)c(OC)c(OC)c2)cc1/C=C/C(=O)c1ccc2c(c1)OCO2`, which growth is on record?
A: 71.9%

Q: For `Cc1ccc(Oc2nc3ccccc3cc2-c2nnc(Cn3c(COc4ccccc4)nc4ccccc43)o2)cc1`, which growth is on record?
A: 54.1%

Q: Which growth does the source give for `Nc1c(C(=O)Nc2ccccc2)sc2nc3c(cc12)CCCCC3` here?
A: -5.02% (active)

Q: For `CC(C)C[C@H](NC(=O)Cn1ccc(NCc2ccccc2)cc1=O)B(O)O`, which growth is on record?
A: -20.9% (active)

Q: With `CC(C)(C)c1ccc(S(=O)(=O)Oc2ccc3c4c(c(=O)oc3c2)CCCCC4)cc1` as the compound, how does the growth read?
A: -0.52% (active)

Q: Which growth does the source give for `COc1cc(-c2nc(-c3nc4ccccc4[nH]3)cc3c2[nH]c2ccccc23)cc(OC)c1OC` here?
A: 44.8%

Q: Which growth does the source give for `O=C(Nc1ccc(OCc2nnc(-c3ccc(Cl)cc3)o2)c(F)c1)Nc1ccc(Cl)c(Cl)c1` here?
A: 67.9%

Q: `COc1ccc(/C=C/C(=O)c2ccc(B(O)O)cc2)cc1O` was tested. Which growth did it give?
A: 61.8%

Q: Which growth does the source give for `COc1ccc(/C=C/C(=O)c2cc(OC)c(OC)c(OC)c2)cc1OCc1cn(Cc2ccc(F)cc2)nn1` here?
A: 78.7%

Q: How did the growth turn out when `CC(C)(C)OC(=O)N[C@@H](Cc1ccccc1)C(=O)N(Cc1ccccc1)C1(C(=O)NCc2ccccc2)CCN(Cc2ccccc2)CC1` was run?
A: 8.13% (active)

Q: `COC(=O)c1cc(-c2cccs2)c(C#N)c(N)c1C#N` was tested. Which growth did it give?
A: 104%

Q: Which growth does the source give for `CCN(CC)P(=O)(N(CC)CC)N(CCCSC/C=C(\C)CC/C=C(\C)CCC=C(C)C)CCCN1CCN(C)CC1` here?
A: 77.2%

Q: How did the growth turn out when `O=C(O)c1cccc([N+](=O)[O-])c1/C=C/c1ccccc1` was run?
A: 89.1%

Q: `Cc1ccc(C(=O)c2sc3nc4c(cc3c2N)CCCC4)c(C)c1` was tested. Which growth did it give?
A: -10.8% (active)

Q: With `COc1cc(/C=C\c2cc(OC)c(OC)c(OC)c2)cc(N/C=C\C(=O)c2c[nH]c3ccccc23)c1OC` as the compound, how does the growth read?
A: 39.3%

Q: `COc1cc(C(=O)/C=C/c2cc(C(=O)c3cc(OC)c(OC)c(OC)c3)ccc2OC)ccc1N` was tested. Which growth did it give?
A: -6.91% (active)

Q: `CC(C)C[C@H](NC(=O)[C@@H](Cc1ccccc1)n1ccc(Nc2ccccc2)cc1=O)B(O)O` was tested. Which growth did it give?
A: -47.3% (active)

Q: With `COc1ccc(Cn2c(SC)nc(=O)n(Cc3ccc(Cl)cc3)c2=O)cc1` as the compound, how does the growth read?
A: 88.9%

Q: For `COc1ccc(Cn2cc(COc3cc(/C=C/C(=O)c4cc(OC)c(OC)c(OC)c4)ccc3OC)nn2)cc1`, which growth is on record?
A: 81.4%

Q: `O=c1oc2cc(OS(=O)(=O)c3ccccc3)c(Cl)cc2c2c1CCCCCC2` was tested. Which growth did it give?
A: 86.1%

Q: For `COc1ccc(-c2nc(-c3nc4ccc(F)cc4[nH]3)cc3c2[nH]c2ccccc23)cc1`, which growth is on record?
A: 26.4%

Q: For `COc1ccc(C2CC(=O)Nc3c2c(C)nn3-c2nc3ccccc3[nH]2)cc1OC` (centres undefined), which growth is on record?
A: 3.48% (active)

Q: For `COc1ccc(NC(=O)CSc2nc3ccccc3c(=O)n2-c2ccccc2C(F)(F)F)c(OC)c1OC`, which growth is on record?
A: 74.8%

Q: Which growth does the source give for `COc1ccc(C(=O)/C=C/c2cc(C(=O)c3cc(OC)c(OC)c(OC)c3)ccc2OC)cc1` here?
A: 93.1%

Q: With `COc1ccc(C(=O)/C=C/c2ccc(/C=C/c3cc(OC)c(OC)c(OC)c3)cc2)cc1` as the compound, how does the growth read?
A: 80%

Source: PubChem BioAssay (NCI)
